Hits are enriched below; roughly 2.3% of the tested compounds scored in any of these assays.
MCL1-BIM inh: MCL1-BIM-BH3 interaction inhibition (human); Q07820; GST-MCL1 / FITC-Bim-BH3 fluorescence polarization; inhibition, % at 10.9 µM; 320,000 compounds, 0.68% hits; AID 2057;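 active means inhibition above the mean inhibition of all tested compounds plus 3 SD, set per campaign, cut at about 40% in these data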;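 further: 0% = DMSO wells and 100% = unlabeled Bim-BH3 peptide control; higher means more loss of mP so more displacement of Bim peptide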
Bcl-xL primary: blocks human Bcl-xL binding to Bim BH3 peptide; 320,000 compounds, 0.7% hits; GST-Bcl-xL / FITC-Bim BH3 peptide fluorescence polarization; AID 2129; inhibition, % at 10.9 µM; Q07817;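 active means inhibition above the mean of all tested compounds plus 3 SD, cutoff set per campaign, cut at about 30% in these data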;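 further: 0% = DMSO wells and 100% = unlabeled Bim-BH3 peptide competitor; inhibitors lower millipolarization by displacing the labeled peptide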
Target sequence (Q07817 whole entry, looked up): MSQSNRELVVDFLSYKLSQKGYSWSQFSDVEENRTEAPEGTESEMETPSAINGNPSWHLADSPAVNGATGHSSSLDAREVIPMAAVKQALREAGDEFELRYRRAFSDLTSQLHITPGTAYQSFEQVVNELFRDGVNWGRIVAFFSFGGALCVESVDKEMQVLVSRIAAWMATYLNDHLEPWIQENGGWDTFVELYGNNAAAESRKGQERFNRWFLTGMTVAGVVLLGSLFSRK
Mcl-1 Bim block: disrupts Bim peptide binding to human Mcl-1 | Bead-based flow cytometry, Bim peptide-Mcl-1 binding | inhibition, % at 10 µM | Q07820 | 190,000 compounds, 0.1% hits; in the data active means inhibition above about 40%;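 further: 0% = no compound tracer wells and 100% = peptide blocker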
Mcl1-Noxa inh: disrupts binding of human Mcl-1 to Noxa peptide; Q07820; AID 1022; inhibition, % at 21.7 µM; TR-FRET Mcl-1/Noxa peptide binding, 2 h; 220,000 compounds, 1.5% hits;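 active means compounds that cut the protein-peptide binding signal by more than 50% relative to plate controls in a single-dose test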;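 further: His-tagged Mcl-1 with rhodamine Noxa BH3 peptide and terbium anti-His antibody; 0% = Mcl-1 plus Noxa peptide wells and 100% = peptide-only wells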
GLD-1 RNA inh: GLD-1-TGE RNA interaction inhibition (C. elegans); Q17339; purified GLD-1 + fluorescein TGE RNA, fluorescence polarization; inhibition, % at 5.96 µM; 320,000 compounds, 0.44% hits; AID 2280;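 active means percent inhibition above a per-plate cutoff, the plate mean of test compounds plus 3 SD, cut at about 30% in these data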;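 further: 0% = DMSO wells with GLD-1 and probe and 100% = wells lacking GLD-1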
Target sequence (Q17339 whole entry, looked up): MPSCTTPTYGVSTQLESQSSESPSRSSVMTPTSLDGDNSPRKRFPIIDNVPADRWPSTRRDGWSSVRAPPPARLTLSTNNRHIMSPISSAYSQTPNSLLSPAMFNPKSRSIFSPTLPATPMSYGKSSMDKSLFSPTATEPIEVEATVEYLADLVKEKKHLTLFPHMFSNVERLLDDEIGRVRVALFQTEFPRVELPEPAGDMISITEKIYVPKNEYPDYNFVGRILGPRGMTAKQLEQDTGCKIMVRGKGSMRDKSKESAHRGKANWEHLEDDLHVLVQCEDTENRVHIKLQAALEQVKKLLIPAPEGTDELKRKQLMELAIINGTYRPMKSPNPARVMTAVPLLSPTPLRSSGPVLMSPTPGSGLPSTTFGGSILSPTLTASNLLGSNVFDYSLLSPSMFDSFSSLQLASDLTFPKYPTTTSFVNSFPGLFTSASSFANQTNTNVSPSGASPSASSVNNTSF
Mcl1 Bid PPI: disrupts binding of human Mcl-1 to Bid peptide. Q07820. TR-FRET Mcl-1/Bid-Dy647 peptide binding, 1536-well. inhibition, % at 21.7 µM. 220,000 compounds, 0.97% hits;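 active means compounds that cut the binding signal by more than half at the single screening dose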;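 further: His-tagged Mcl-1 with europium anti-His antibody binding Bid BH3 peptide; 0% = Mcl-1 plus peptide wells and 100% = peptide-only wells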
BCLXL inh confirm: counter-screen for MCL1 inhibitors: confirmation of human Bcl-xL inhibitors; shares compounds with MCL1-BIM inh; GST-Bcl-xL / FITC-Bim BH3 peptide FP binding; AID 2166; inhibition, % at 10.9 µM; 1,700 compounds, 54% hits;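 active means inhibition above a cutoff equal to the mean inhibition of all tested compounds plus 3 SD, cut at about 30% in these data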;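 further: 0% = DMSO wells and 100% = unlabeled Bim BH3 control peptide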
MCL1 BIM confirm: MCL1-BIM-BH3 interaction inhibition, confirmation | shares compounds with MCL1-BIM inh | GST-MCL1 / FITC-Bim-BH3 fluorescence polarization | inhibition, % at 10.9 µM | 1,700 compounds, 61% hits | AID 2168;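 active means inhibition above the average of all tested compounds plus 3 SD, cut at about 40% in these data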;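 further: 0% = DMSO wells and 100% = unlabeled Bim-BH3 control peptide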
Numbers without * were called inactive; . = no result shown; + = active, no number.

SMILES	MCL1-BIM inh	Bcl-xL primary	Mcl-1 Bim block	Mcl1-Noxa inh	GLD-1 RNA inh	Mcl1 Bid PPI	BCLXL inh confirm	MCL1 BIM confirm
CCOc1cccc(=O)c2c(C)n(-c3ccc(C(=O)O)cc3)c(C)c12	86.2*	59.1*	0.0	14.4	29.4	-51.4	36.0*	53.3*
O=C(Nc1scc(-c2ccccc2)c1C(=O)O)c1ccco1	6.5	7.6	-1.0	9.4	7.4	-12.6	.	.
CC(C)OCCCNC(=O)c1cc(S(=O)(=O)N2CCc3ccccc32)cn1C	-0.5	0.1	.	.	7.4	.	.	.
Cc1ccc(NC(=O)C(=O)NCc2ccc(/C=C(/C#N)C(=O)NCc3cccnc3)o2)cc1	-5.8	0.2	-4.0	5.9	1.4	-12.2	.	.
C[C@@H]1CN([C@H](C)CO)C(=O)Cc2cc(NC(=O)Nc3ccccc3)ccc2O[C@@H]1CN(C)Cc1ccc2c(c1)OCO2	.	.	.	.	-1.5	.	.	.
CCOC(=O)c1c(C)[nH]c(C(=O)OCC(=O)N(CC(C)C)C2CCS(=O)(=O)C2)c1C (stereo unspecified)	-3.1	-0.5	.	.	6.9	.	.	.
Cn1c(=O)c(NCCO)c2c3c(cccc31)C(=O)c1ccccc1-2	123.5*	114.3*	-2.0	-174.2	80.9*	-20.6	124.9*	128.5*
Cc1ccc(/C=C2/NC(=O)N(Cc3ccc(Br)cc3)C2=O)o1	46.4*	21.5	-1.0	19.0	25.1	-14.6	-1.6	20.9
CCOC1=C/C(=C/c2c(N)n3oc(C)cc3nc2=O)C=CC1=O	-1.5	-0.4	1.0	23.9	-4.5	-42.1	.	.
CCN1CCN(S(=O)(=O)c2c[nH]c(C(=O)OC)c2)CC1	-5.3	-0.9	.	.	-2.6	.	.	.
COc1ccccc1CNC(=O)COC(=O)c1cc(-c2ccco2)nc2ccccc12	71.8*	29.1	3.0	92.2*	10.4	32.5	34.5*	71.0*
COc1ccc(CCN2C(=O)CC(NC34CC5CC(CC(C5)C3)C4)C2=O)cc1OC (stereo unspecified)	6.7	5.8	3.0	-6.6	3.7	-3.3	.	.
Cn1c(NCCc2ccccc2)cc(=O)n(C)c1=O	1.3	2.5	-3.0	-4.1	6.0	-24.3	.	.
CC(C)=CCc1c(O)c(CC=C(C)C)c2c(c1O)-c1cc(O)c(O)cc1CC2	55.2*	22.2	.	.	10.4	.	40.8*	75.8*
O=C(C1=C(O)C(=O)N(c2nc3ccc(Cl)cc3s2)C1c1ccco1)c1ccco1 (stereo unspecified)	56.6*	19.3	.	.	1.2	.	26.1	47.6*
O=C(O)c1ccc2c(c1)C(=O)/C(=C\c1ccco1)C2=O	63.9*	40.7*	3.0	66.5*	27.0	-48.6	25.1	26.4
CN(C(=O)CSc1nc(-c2cccs2)nc2ccccc12)C1CCS(=O)(=O)C1 (stereo unspecified)	.	.	.	.	6.6	.	.	.
CCOC(=O)C1Nc2ccc(C)cc2C2C=CCC12 (stereo unspecified)	50.8*	23.3	.	.	8.5	.	4.0	3.0
COC(=O)CCCCC1SCC(NC(=O)OC)C1NC(=O)OC (stereo unspecified)	48.7*	6.2	0.0	-1.4	-2.6	-26.4	5.4	2.1
Cc1c2ccccc2nc2c(F)c(NC(C)C)c(F)c(F)c12	139.0*	122.3*	-1.0	-23.0	119.2*	-38.4	130.9*	150.6*
COc1cc(OC)c(OC)cc1/C=C1/Cc2ccccc2C1=O	111.5*	18.3	.	.	-74.7	.	84.5*	102.8*
O=C1CCCC2=C1C(c1ccco1)Nc1ccc3ccccc3c12 (stereo unspecified)	66.5*	25.3	1.0	99.0*	8.7	60.0*	27.7	78.4*
CCNc1c2c3c(cccc3n(C)c1=O)C(=O)c1ccccc1-2	+	+	9.0	-134.1	164.2*	-12.8	+	+
CCn1cc(C(=O)NCC(C)C)c(=O)c2cc(F)c(N3CCN(C)CC3)cc21	0.4	2.4	.	0.7	5.6	-13.0	.	.
COc1ccc2c(c1)CC/C(=C/c1ccco1)C2=O	15.7	13.5	0.0	27.4	-13.6	-70.7	.	.
SMILES	MCL1-BIM inh	Bcl-xL primary	Mcl-1 Bim block	Mcl1-Noxa inh	GLD-1 RNA inh	Mcl1 Bid PPI	BCLXL inh confirm	MCL1 BIM confirm
Cc1cc(C)c(C(=O)N2CCCC(Nc3ccc(C)c(C)c3)C2)o1 (stereo unspecified)	2.2	2.8	.	.	11.0	.	.	.
CCN1c2ccccc2N(C)C1(C)c1ccccc1 (stereo unspecified)	94.2*	88.0*	2.0	85.5*	65.8*	29.6	61.3*	97.6*
CCC(=O)OC1(C)C(=O)C=C2C=C(C3CC3)OC=C2C1=O (stereo unspecified)	63.3*	59.3*	.	.	38.8*	.	25.3	30.9
COC(=O)CN(c1ccccc1C)S(C)(=O)=O	82.6*	1.6	2.0	-4.4	-3.4	-14.8	12.9	9.4
COc1cccc(CN2C(=O)C(C)N(C(=O)c3ccccc3)c3ccccc32)c1 (stereo unspecified)	11.2	5.9	.	.	-0.6	.	.	.
O=C1SC(SCc2ccccc2)=N/C1=C\c1ccco1	43.0*	19.7	-1.0	23.5	5.5	-24.3	7.5	16.5
COc1cc(C(=O)N2CCN(S(=O)(=O)c3ccc(C)cc3C)CC2)ccc1OCC(=O)N1CCOCC1	3.1	2.3	.	.	1.4	.	.	.
CCCCNC(=S)Nc1ccc(OC)nc1	58.2*	56.0*	-2.0	3.8	49.5*	-40.6	43.0*	51.5*
Cc1c(C)c2cc(Cl)c(O)c(CN(C)C)c2oc1=O	10.6	7.7	0.0	10.3	7.4	-26.6	.	.
CCCCC(=O)NCc1ccc2c(c1)cc(C)n2C	14.4	11.6	0.0	-18.2	13.9	-65.8	.	.
Fc1ccc(C2=CC(c3ccc(Br)o3)n3ncnc3N2)cc1 (stereo unspecified)	+	179.9*	-4.0	22.6	163.4*	16.7	124.6*	156.0*
CCOC(=O)C1C(c2ccccc2)C(C(=O)OCC)C1c1ccccc1 (stereo unspecified)	0.6	5.5	-2.0	-7.5	3.1	-10.1	.	.
COc1ccc(Cl)cc1CN1CCN(c2nc(C)cc(C)c2C#N)CC1	85.2*	78.0*	-1.0	14.0	14.0	-8.4	57.2*	81.8*
COc1ccc(C(C)=O)cc1COC(=O)c1ccc(C)c(S(=O)(=O)N2CCOCC2)c1	1.0	0.2	.	.	0.1	.	.	.
CC1C2C(c3ccccc3)N(C)C(=O)N(C)C2N(C)C(=O)N1C (stereo unspecified)	55.4*	55.2*	-1.0	1.0	29.3	-26.9	38.0*	44.9*
C=CCC(=O)NC1CC(C)(C)Cc2c1cnn2-c1ccccc1C (stereo unspecified)	0.6	3.3	.	.	1.6	.	.	.
CC(=O)N1c2ccccc2C(=O)C1N1CCCCC1 (stereo unspecified)	68.9*	64.5*	-5.0	-18.5	58.0*	-6.4	51.8*	63.5*
CC1CC(=O)c2c(cc3c(-c4c(O)cc(O)c5c(O)c6c(cc45)OC(C)CC6=O)c(O)cc(O)c3c2O)O1 (stereo unspecified)	76.0*	44.4*	0.0	93.4*	5.4	46.7	24.6	22.9
